Drawing on PubChem BioAssay, this text covers z-score and composite z-score for six compounds.

A short description of assay [1]: A549 cell viability effects, profiling panel, calcein-AM fluorescence, 48 h, basal (AID 1162). Also: test concentration not given here. Conditions: higher = more signal.
Assay [2] is described as follows: adipocyte viability effects, profiling panel, cell-based, 3T3-L1 adipocytes, calcein-AM fluorescence, 48 h, basal (AID 1163). Also: test concentration not given here. The note with it: 3T3-L1 adipocytes viability, higher = more signal.
Assay [3] is described as follows: HepG2 cell viability effects, profiling panel, calcein-AM fluorescence, 48 h, basal (AID 1164). Also: test concentration not given here. Conditions: higher = more signal.
Assay [4] can be described thus: MM1S cell viability effects, profiling panel, calcein-AM fluorescence, 48 h, basal (AID 1165).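 Also: viability of MM1S multiple myeloma cells under basal unstimulated conditions; test concentration not given here.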 The note with it: higher = more signal.
A short description of assay [5]: basal RPMI8226 viability, no added stimulus, profiling panel, cell-based, calcein-AM fluorescence, 48 h, PK04 Diversity Set (AID 1166).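 Also: cells grown under basal conditions without added stimulus; test concentration not given here.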 Conditions: RPMI8226 myeloma viability, higher = more signal.
The nature of assay [6]: basal HepG2 mitochondrial membrane potential changes, profiling panel, cell-based, JC-1 fluorescence, 24 h, 100 nL compound (AID 1167). Also: test concentration not given here. The note with it: higher = more signal.
A short description of assay [7]: basal 3T3-L1 adipocyte mitochondrial potential changes, profiling panel, cell-based, JC-1 fluorescence, 3T3-L1 adipocytes, 24 h, 100 nL compound (AID 1168). Also: test concentration not given here. The note with it: JC-1 mitochondrial fluorescence, higher = more signal, called active from +8 up or from −8 down.
Assay [8] in a line: basal RPMI8226 mitochondrial membrane potential changes, profiling panel, cell-based, JC-1 fluorescence, 24 h, 100 nL compound (AID 1169). Also: test concentration not given here. Conditions: RPMI8226 myeloma, JC-1 mitochondrial potential fluorescence, higher = more signal.
A short description of assay [9]: basal MM1S mitochondrial membrane potential changes, profiling panel, cell-based, JC-1 fluorescence, 24 h, 100 nL compound (AID 1170). Also: test concentration not given here. The note with it: higher = more signal.
Assay [10] can be described thus: A549 lung cancer cell viability effects, profiling panel, resazurin fluorescence, 24 h, PK04 Diversity Set (AID 1171). Also: test concentration not given here. Conditions: higher = more signal, called active from +8 up or from −8 down. A general note: The colour change of resazurin is a common sign of viable cells or microbes.
A short description of assay [11]: HepG2 liver cancer cell viability effects, profiling panel, resazurin fluorescence, 24 h, PK04 Diversity Set (AID 1172). Also: test concentration not given here. The note with it: higher = more signal.
Assay [12] can be described thus: basal S. cerevisiae growth modulation, no modifier, primary screen, OD600, strain BY4716, 24 h, basal condition (AID 1173). Conditions: OD600, 24 h, higher = more signal, called active from +8 up or from −8 down.
The nature of assay [13]: MM1S myeloma cell viability, profiling panel, resazurin fluorescence, basal, 24 h, PK04 Diversity Set (AID 1174).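 Also: MM1S multiple myeloma cell line; test concentration not given here.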 The note with it: higher = more signal, called active from +8 up or from −8 down.
Assay [14] addresses Dihydroorotate dehydrogenase (quinone), mitochondrial (Plasmodium falciparum (isolate 3D7)) (UniProt Q08210). In words: PfDHODH enzyme inhibitors, primary screen, biochemical, C-terminal His tag, absorbance 600 nm (AID 1175).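 Also: recombinant parasite enzyme with a five histidine tag at its C terminus; test concentration not given here.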 Conditions: DCIP absorbance 600 nm, higher = more signal, called active from +8 up or from −8 down.
Assay [15] in a line: P. aeruginosa biofilm formation inhibitors, primary screen, strain PAO1, LB-PBS medium, absorbance 600 nm (AID 1176). Also: test concentration not given here. The note with it: P. aeruginosa PAO1 growth/biofilm, A600, 12 h; higher = more signal.
Assay [16] in a line: S. cerevisiae RM11-1a growth modifiers, primary screen, strain RM11-1a, OD600, basal, 24 h (AID 1177).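 Also: cultures grown under basal conditions with no added stressor; test concentration not given here.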 Conditions: OD600, 24 h, higher = more signal, called active from +8 up or from −8 down.
Assay [17] can be described thus: E. coli acrAB mutant growth effects, primary screen, E. coli filamentation inducers, strain DRC39, OD650, 24 h (AID 1178).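 Also: growth measured as culture turbidity by optical density at 650 nm; test concentration not given here.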 Conditions: higher = more signal, called active from +8 up or from −8 down.
Assay [18] can be described thus: E. coli acrAB mutant growth effects, primary screen, E. coli filamentation inducers, strain DRC39, OD650, 48 h (AID 1179).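 Also: screen aims at cell division blockers that make cells filament.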 The note with it: E. coli DRC39 delta-acrAB growth, higher = more signal, called active from +8 up or from −8 down.
Assay [19] is described as follows: RPMI8226 myeloma cell viability, profiling panel, resazurin fluorescence, basal, 24 h, PK04 Diversity Set (AID 1180).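 Also: RPMI8826 multiple myeloma cell line at 5000 cells per well; test concentration not given here.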 Conditions: higher = more signal.
The target of assay [20] is E3 ubiquitin-protein ligase XIAP (Homo sapiens) (UniProt P98170). Briefly: XIAP binders, primary screen, biophysical, small-molecule microarray, fluorescence 635 nm (AID 1181).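 Also: score merges 667 nm emission and signal to noise over triplicate slides.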 The note with it: small-molecule microarray binding, higher = more signal.

Where “and” joins values, the source holds several entries; their conditions need not be identical. Identical values can stand only once. More than one record can exist for a structure, and the calls need not agree. Calls of active or inactive are those of the source. Unless noted, no rule for the calls is given here.

Chain of E3 ubiquitin-protein ligase XIAP (Homo sapiens) (P98170 whole entry, looked up): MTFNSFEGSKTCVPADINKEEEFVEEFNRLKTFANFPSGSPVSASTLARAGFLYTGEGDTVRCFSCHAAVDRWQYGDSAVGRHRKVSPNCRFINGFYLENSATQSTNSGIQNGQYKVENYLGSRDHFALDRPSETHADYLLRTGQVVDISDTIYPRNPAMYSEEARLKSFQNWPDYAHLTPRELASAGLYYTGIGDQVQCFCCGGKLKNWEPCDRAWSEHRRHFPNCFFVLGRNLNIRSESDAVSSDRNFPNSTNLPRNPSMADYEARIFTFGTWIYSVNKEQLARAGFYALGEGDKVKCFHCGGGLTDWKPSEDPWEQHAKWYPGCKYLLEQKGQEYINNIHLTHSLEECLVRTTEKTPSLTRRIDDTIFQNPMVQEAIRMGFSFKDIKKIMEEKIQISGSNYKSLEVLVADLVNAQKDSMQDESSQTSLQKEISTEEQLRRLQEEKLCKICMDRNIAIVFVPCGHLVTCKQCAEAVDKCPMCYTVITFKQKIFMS
Chain of Dihydroorotate dehydrogenase (quinone), mitochondrial (Plasmodium falciparum (isolate 3D7)) (Q08210 whole entry, looked up): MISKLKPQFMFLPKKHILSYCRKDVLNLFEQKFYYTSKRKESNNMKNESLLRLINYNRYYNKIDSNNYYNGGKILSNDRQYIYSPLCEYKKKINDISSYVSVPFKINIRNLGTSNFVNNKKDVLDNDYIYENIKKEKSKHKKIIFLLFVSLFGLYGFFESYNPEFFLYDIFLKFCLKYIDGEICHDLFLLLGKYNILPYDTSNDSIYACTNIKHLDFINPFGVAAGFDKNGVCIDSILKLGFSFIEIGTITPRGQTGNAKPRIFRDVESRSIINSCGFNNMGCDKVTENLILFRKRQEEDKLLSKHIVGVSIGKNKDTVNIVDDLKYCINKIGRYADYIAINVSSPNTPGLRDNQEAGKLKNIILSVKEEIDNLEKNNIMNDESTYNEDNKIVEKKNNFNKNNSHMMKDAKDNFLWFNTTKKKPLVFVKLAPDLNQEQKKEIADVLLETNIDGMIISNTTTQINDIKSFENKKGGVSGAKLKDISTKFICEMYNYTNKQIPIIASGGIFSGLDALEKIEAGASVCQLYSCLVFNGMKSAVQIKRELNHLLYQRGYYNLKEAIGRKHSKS

On to `COC(=O)C1=C(C)N(Cc2ccccc2)C2=C(C(C)=O)[C@H](c3ccccc3)[C@@](O)(C(=O)OC)C(=O)N2[C@@H]1c1ccccc1`, for which the z-score is 1.73 and 0.919 in assay [1]; -0.0798 and 0.56 in assay [2]; 0.954 and 0.364 in [3]; 0.592 and 0.378 in [4]; 0.604 and 0.984 in assay [5]; 3.1 and 0.826 in [6]. The z-score was -1.09 (inactive) and 2.47 (inactive) in assay [7]; -0.938 and -0.592 in assay [8]; -0.444 and 0.924 in [9]; 1.78 (inactive) and 0.197 (inactive) in [10]; 1.38 and 0.559 in assay [11]; -2.41 (inactive) and -3.21 (inactive) in assay [12]. Besides, the z-score was 1.07 (inactive) and 0.983 (inactive) in [13]; 1.08 (inactive) in [15]; -0.107 (inactive) and -3.5 (inactive) in assay [16]; 1.32 (inactive) and 0.552 (inactive) in assay [17]; 0.972 (inactive) and -1.35 (inactive) in assay [18]; 1.27 and 0.0662 in assay [19]. In addition, the composite z-score in assay [14] was 0.523 (inactive) and -1.82 (inactive); in assay [20], 0.0177 and -0.244.
As to `CCOC(=O)C[C@H]1[C@H](OC(=O)c2ccccc2-c2ccccc2)[C@@H](NC(=O)c2ccccc2)c2cc(OCCCO)ccc2N1C(=O)c1ccc2ccccc2n1`, the z-score in assay [1] is 0.916 and -0.393; in assay [2] it was 0.804 and -0.0181; in assay [3] it was 0.694 and 1.01; in assay [4] it was 0.175 and -1.55; in [5], -0.749 and -0.483; in assay [6], 0.733 and 1.5. Besides, the z-score is 0.408 (inactive) and 0.209 (inactive) in assay [7]; -1.08 and 0.127 in assay [8]; -0.627 and 0.14 in [9]; 0.65 (inactive) and 0.579 (inactive) in [10]; 0.578 and -0.48 in [11]; -0.602 (inactive) and 1.01 (inactive) in assay [12]. Further, the z-score in assay [13] was 0.602 (inactive) and -0.924 (inactive); in assay [15] it was -0.152 (inactive) and 0.432 (inactive); in [16] it was -0.26 (inactive) and -0.698 (inactive); in assay [17], 1.39 (inactive) and -0.851 (inactive); in [18], 0.845 (inactive) and -0.687 (inactive); in assay [19], -0.236 and -0.847. Further, the composite z-score in assay [14] is 0.139 (inactive) and -0.264 (inactive); in assay [20] it was -0.227 and 0.0451.
As to `C=C[C@@H](OC)[C@H](O)c1ccc(O)c(F)c1`, the z-score in assay [1] was 0.29 and -0.115; in assay [2], -0.625 and 0.478; in assay [3], -0.232 and 0.531; in assay [4], 0.204 and 0.115; in assay [5], 0.296 and 1.08; in assay [6], -0.242 and 0.559. For the same compound, the z-score in assay [7] was 0.0698 (inactive) and -0.132 (inactive); in assay [8], 0.498 and -0.363; in assay [9] it was 0.724 and -0.819; in [10] it was -0.0191 (inactive) and -0.71 (inactive); in assay [11] it was 0.097 and -0.0575; in assay [12], -8.11 (active) and -7.12 (inactive). The z-score in assay [13] was 0.0746 (inactive) and 0.161 (inactive); in assay [15] it was 0.826 (inactive) and 0.143 (inactive); in assay [16] it was 1.17 (inactive) and -1.07 (inactive); in assay [17], 0.407 (inactive) and 0.707 (inactive); in assay [18], 0.27 (inactive) and 0.965 (inactive); in assay [19] it was -0.0761 and 0.295. The composite z-score is 0.789 (inactive) and -1.04 (inactive) in [14]; -0.195 and 0.0027 in [20].
Regarding `C=C(C)C(=O)OC[C@@H]1CN2[C@@H](CC[C@@H](C)[C@@H]2c2ccc(Br)cc2)C(=O)O1`, the z-score in assay [1] was 0.254; in assay [2], -0.2; in [3] it was 1.08; in assay [4] it was 0.419; in assay [5], 0.427; in [6], 0.642. For the same compound, the z-score was 0.945 (inactive) in assay [7]; -0.28 in assay [8]; -0.631 in [9]; 0.173 (inactive) in assay [10]; 0.726 in assay [11]; -3.12 (inactive) in assay [12]. In addition, the z-score in assay [13] was 0.155 (inactive); in assay [15], 0.936 (inactive); in [16] it was 0.361 (inactive); in assay [17], 0.513 (inactive); in assay [18], 0.682 (inactive); in [19] it was 0.173. Moreover, the composite z-score in assay [14] is 0.187 (inactive); in assay [20], -0.0326.
With `COC(=O)[C@H](C)NC(=O)CCC1CC(OC(=O)NCCc2ccc(F)cc2)CC2(CCCC(COC(=O)NCCCN3CCCC3=O)O2)O1` (stereo not given in full), the z-score was -0.48 in assay [1]; 1.06 in assay [2]; -1.32 in assay [3]; -0.901 in assay [4]; -1.78 in assay [5]; -0.197 in assay [6]. The z-score was 0.0783 (inactive) in [7]; -0.405 in assay [8]; 0.0394 in [9]; 0.209 (inactive) in [10]; -0.704 in [11]; -0.343 (inactive) in assay [12]. Moreover, the z-score in assay [13] was 0.951 (inactive); in assay [15], -0.977 (inactive); in assay [16] it was 0.492 (inactive); in assay [17] it was -0.441 (inactive); in assay [18] it was -0.367 (inactive); in [19], 0.315. Besides, the composite z-score in [14] is 0.322 (inactive); in [20], -0.283.
On to `C=CCN(CCCCC)C(=O)C(c1cccs1)N(C(=O)/C=C\C(=O)O)c1c(Cl)cccc1CO` (stereo not given), for which the z-score is 0.307 and -0.656 in [1]; 0.131 and -0.101 in assay [2]; -1.11 and -0.202 in assay [3]; 1.34 and 2.08 in assay [4]; 0.114 and -0.235 in [5]; -0.0476 and -0.222 in assay [6]. Besides, the z-score in assay [7] is -0.706 (inactive) and 0.13 (inactive); in assay [8] it was 0.1 and 0.992; in assay [9], 0.0829 and -0.125; in [10], -0.559 (inactive) and 0.0449 (inactive); in assay [11], -0.939 and -0.559; in assay [12], -0.69 (inactive) and -0.768 (inactive). The z-score in assay [13] was -0.18 (inactive) and -0.317 (inactive); in assay [15], -0.0837 (inactive) and -0.677 (inactive); in [16] it was -0.0138 (inactive) and -0.374 (inactive); in [17] it was 0.246 (inactive) and 0.0068 (inactive); in assay [18], 0.425 (inactive) and 0.212 (inactive); in assay [19], -0.394 and -0.42. The composite z-score in [14] was 0.401 (inactive) and 0.461 (inactive); in assay [20], -0.158 and -0.378.
